The campaign covered roughly 5,500 compounds. About 2,000 (36%) were called active. Another 18% or so got no clear call; they are omitted. Cut-off read from the data, not from the text of the source: active = normalized growth mostly below about 0.91 (no sharp cut-off); inconclusive = no clear call, values can overlap the other calls; inactive = mostly above about 0.92. The list shows a part of the results.
Assay: chemical genetic growth profiling, strain panel (AID 1159580);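 note: tested at 20 µM; growth read once vehicle control cultures reached saturation at 30 °C; 1 = growth at the plate median or of vehicle wells; lower values mean less growth of the strain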
Details: S. cerevisiae deletion strains, growth OD
[1] = locus YDL101C, strain DUN1, active compounds read low
[2] = locus YHR030C, strain SLT2, active compounds read low
[3] = locus YAL013W, strain DEP1, active compounds read low
[4] = locus YDR150W, strain NUM1, active compounds read low
[5] = locus YEL061C, strain CIN8, active compounds read low
[6] = locus YGR078C, strain PAC10, active compounds read low
[7] = locus YHR087W, strain rtc3, active compounds read low
[8] = locus YJR043C, strain POL32, active compounds read low
[9] = locus YJR075W, strain HOC1, active compounds read low
[10] = locus YLR039C, strain RIC1, active compounds read low
[11] = locus YLR058C, strain SHM2 (second series), active compounds read low
[12] = locus YLR085C, strain ARP6, active compounds read low
[13] = locus YLR262C, strain YPT6, active compounds read low
[14] = locus YML094W, strain GIM5, active compounds read low
[15] = locus YMR219W, strain ESC1, active compounds read low
[16] = locus YMR263W, strain SAP30, active compounds read low
[17] = locus YNL153C, strain GIM3, active compounds read low
[18] = locus YNL298W, strain CLA4 (second series), active compounds read low
[19] = locus YNL322C, strain KRE1, active compounds read low
[20] = locus YNR030W, strain Alg12, active compounds read low
[21] = locus YPL055C, strain LGE1, active compounds read low
[22] = locus YPL241C, strain CIN2, active compounds read low
[23] = locus YPR135W, strain CTF4, active compounds read low

Measured: normalized growth

OC(COCc1ccccc1)Cn1c2ccccc2c2ccccc21 (stereo not drawn)
active: [2] 0.632 | locus YLR113W, strain HOG1, active compounds read low 0.769 | locus YPL256C, strain CLN2, active compounds read low 0.792
inactive: locus YAR019C, strain CDC15, active compounds read low 0.951 | locus YBL105C, strain PKC1, active compounds read low 0.95 | locus YBR135W, strain CKS1, active compounds read low 0.951 | locus YBR136W, strain MEC1, active compounds read low 0.952 | locus YBR160W, strain CDC28, active compounds read low 0.955 | locus YDL017W, strain CDC7, active compounds read low 0.953 | locus YDL028C, strain MPS1, active compounds read low 0.951 | [1] 0.98 | locus YDL108W, strain KIN28, active compounds read low 0.952 | locus YDL132W, strain cdc53, active compounds read low 0.952 | locus YDL214C, strain PRR2, active compounds read low 0.903 | locus YDR052C, strain DBF4, active compounds read low 0.965 | locus YDR054C, strain cdc34, active compounds read low 0.939 | locus YDR226W, strain ADK1, active compounds read low 0.965 | locus YDR477W, strain SNF1, active compounds read low 0.888 | locus YER123W, strain YCK3, active compounds read low 0.888 | locus YER133W, strain GLC7, active compounds read low 0.876 | locus YFL009W, strain cdc4, active compounds read low 0.964 | locus YFL029C, strain CAK1, active compounds read low 0.947 | locus YFR003C, strain YPI1, active compounds read low 0.947 | locus YFR019W, strain FAB1, active compounds read low 0.954 | locus YFR028C, strain CDC14, active compounds read low 0.96 | locus YGR040W, strain KSS1, active compounds read low 0.888 | locus YGR052W, strain FMP48, active compounds read low 0.874 | locus YGR092W, strain DBF2, active compounds read low 0.838 | locus YHR079C, strain IRE1, active compounds read low 0.729 | locus YHR082C, strain KSP1, active compounds read low 0.91 | locus YHR205W, strain SCH9, active compounds read low 0.936 | locus YIL147C, strain SLN1, active compounds read low 0.953 | locus YJL095W, strain BCK1, active compounds read low 0.866 | locus YJL128C, strain PBS2, active compounds read low 0.917 | locus YJL157C, strain FAR1, active compounds read low 0.882 | locus YJR016C, strain ILV3, active compounds read low 0.953 | locus YJR066W, strain TOR1 (second series), active compounds read low 0.917 | locus YJR066W, strain TOR1, active compounds read low 0.886 | locus YKL048C, strain ELM1, active compounds read low 0.973 | locus YKL067W, strain YNK1, active compounds read low 0.905 | locus YKL101W, strain HSL1, active compounds read low 0.891 | locus YKL193C, strain SDS22, active compounds read low 0.953 | locus YKL203C, strain TOR2, active compounds read low 0.877 | locus YLR133W, strain CKI1, active compounds read low 0.893 | locus YLR403W, strain SFP1, active compounds read low 0.907 | locus YML070W, strain DAK1, active compounds read low 0.876 | locus YMR001C, strain CDC5, active compounds read low 0.944 | locus YMR205C, strain PFK2 (second series), active compounds read low 0.939 | locus YMR277W, strain FCP1, active compounds read low 0.955 | locus YNL006W, strain LST8, active compounds read low 0.946 | locus YNL020C, strain ARK1, active compounds read low 0.881 | locus YNL161W, strain CBK1, active compounds read low 0.947 | locus YNL183C, strain NPR1, active compounds read low 0.885 | locus YNL207W, strain RIO2, active compounds read low 0.946 | locus YNL222W, strain SSU72, active compounds read low 0.958 | locus YNL307C, strain MCK1 (second series), active compounds read low 0.885 | locus YOL078W, strain AVO1, active compounds read low 0.959 | locus YOL136C, strain PFK27, active compounds read low 0.898 | locus YOR061W, strain CKA2, active compounds read low 0.924 | locus YOR119C, strain RIO1, active compounds read low 0.933 | locus YOR231W, strain MKK1, active compounds read low 0.837 | locus YOR329C, strain SCD5, active compounds read low 0.952 | locus YPL031C, strain PHO85, active compounds read low 0.845 | locus YPL204W, strain HRR25, active compounds read low 0.791 | locus YPL209C, strain IPL1, active compounds read low 0.955 | locus YPR025C, strain CCL1, active compounds read low 0.953 | locus YPR106W, strain ISR1, active compounds read low 0.95 | locus YPR111W, strain DBF20, active compounds read low 0.933 | strain NNK1, active compounds read low 0.932 | strain TSCII, active compounds read low 0.945

OCC(O)Cn1c2ccccc2c2ccccc21 (stereo not drawn)
inactive: [3] 1.01 | [1] 1.04 | [4] 1.03 | [5] 0.986 | [6] 1.02 | locus YGR229C, strain SMI1, active compounds read low 0.994 | [2] 1.07 | [7] 0.953 | locus YJL187C, strain SWE1, active compounds read low 1 | [8] 0.987 | [9] 1.01 | [10] 0.982 | [11] 0.988 | [12] 0.97 | [13] 0.959 | [14] 0.975 | [15] 0.986 | [16] 1.01 | [17] 1.02 | [18] 0.984 | [19] 0.999 | [20] 0.977 | locus YOL006C, strain TOP1, active compounds read low 1 | [21] 0.932 | [22] 0.985 | [23] 1.02

O=C(O)c1oc(C(=O)O)c(OCc2ccccc2)c1OCc1ccccc1
inactive: [3] 1.01 | locus YBR229C, strain ROT2, active compounds read low 1.02 | locus YCL061C, strain MRC1, active compounds read low 0.984 | [1] 0.973 | locus YDL134C, strain PPH21, active compounds read low 0.998 | [4] 0.973 | [5] 1.01 | [6] 0.976 | [2] 0.963 | [7] 1.03 | [8] 0.965 | [9] 0.988 | [10] 0.993 | [11] 1.02 | [12] 1.01 | [13] 0.981 | [14] 1.03 | [15] 0.997 | [16] 0.997 | locus YMR307W, strain GAS1, active compounds read low 1.03 | [17] 0.988 | [18] 0.986 | [19] 0.963 | [20] 0.998 | [21] 1.07 | [22] 1.01 | [23] 1
